GBA activity up: increases beta-glucosidase activity in Gaucher fibroblasts. L444P Gaucher fibroblasts, 4-MU-glucoside fluorescence, 3 days. P04062. activation, % at 10 µM. 30,000 compounds, 0.44% hits. AID 784; in the data active = activation above about 65%;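 note: 0% = vehicle wells and 100% = positive control wells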
Target sequence (P04062 whole entry L483P): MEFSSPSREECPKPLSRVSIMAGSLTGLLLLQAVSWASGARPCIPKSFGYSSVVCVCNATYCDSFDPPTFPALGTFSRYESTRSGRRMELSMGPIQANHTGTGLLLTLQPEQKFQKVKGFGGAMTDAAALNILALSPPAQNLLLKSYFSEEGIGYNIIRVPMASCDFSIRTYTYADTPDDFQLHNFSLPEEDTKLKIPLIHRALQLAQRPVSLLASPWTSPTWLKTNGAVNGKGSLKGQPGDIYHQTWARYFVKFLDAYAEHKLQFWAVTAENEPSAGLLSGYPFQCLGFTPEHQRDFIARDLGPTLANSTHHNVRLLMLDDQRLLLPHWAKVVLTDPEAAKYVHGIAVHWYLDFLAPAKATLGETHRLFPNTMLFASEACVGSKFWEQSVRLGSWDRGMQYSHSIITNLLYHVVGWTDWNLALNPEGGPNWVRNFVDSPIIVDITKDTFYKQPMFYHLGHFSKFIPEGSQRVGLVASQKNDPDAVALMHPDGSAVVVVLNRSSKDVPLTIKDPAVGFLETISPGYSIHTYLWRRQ
* = called active by the depositor. The full list was thinned out, with hits kept by preference.

Screening O=C1[C@H]2[C@@H](C(=O)N1c1cc(Cl)cc(Cl)c1)[C@]1(C(=O)Nc3ccccc31)N1CCC[C@@H]21 returned GBA activity up -6.2.
Screening C=C(C)n1c(=O)[nH]c2ccccc21 returned GBA activity up -16.1.
For Cc1nnc(Sc2nc(Sc3nnc(C)s3)nc(N3CCN(C)CC3)n2)s1 the results were GBA activity up -17.8.
Screening N#Cc1ccc(CSc2nnc(-c3cnccn3)o2)cc1 returned GBA activity up -20.2.
`CCOC(=O)COc1ccc2c(c1)c(C(=O)OCC)c(C)n2CC` gave GBA activity up 1.9.
For CC(=O)Nc1cccc(NC(=O)C2CCCN2C(=O)Nc2cccc(C)c2)c1 (configuration not stated) the results were GBA activity up -10.1.
`Cc1nonc1NC(=O)OCCN1CCOC1=O` gave GBA activity up 88.4*.
C/C=C/CSc1nc2c(c(=O)[nH]c(=O)n2C)n1C(C)C was read as GBA activity up -56.2.
Screening O=C(c1ccc(-c2ccccc2)cc1)N1CCN(c2ncccn2)CC1 returned GBA activity up -10.9.
`CC(=O)c1cccc(NC(=O)Nc2ccc3c(c2)N(C)C(=O)CS3)c1` gave GBA activity up -70.8.
Screening O=C(C1CC1)N1CCc2cc(S(=O)(=O)N(CCO)Cc3ccccc3)ccc21 returned GBA activity up -11.2.
For COCCn1c(SCc2nnc(-c3ccccc3)o2)nc2sc3c(c2c1=O)CCC3 the results were GBA activity up -11.4.
`O=C(O)c1ccc2c(c1)C(c1ccccc1)OC2=O` (configuration not stated) gave GBA activity up 78.3*.
For C=CCc1cccc2cc(C(=O)N3CCN(C(=O)c4ccco4)CC3)c(=O)oc12 the results were GBA activity up -26.5.
CCOC(=O)NC(CC(=O)O)c1ccc(OCC)cc1 (configuration not stated) was read as GBA activity up 81.3*.
`Cc1ccc(N2C(=O)Nc3ccc(Br)cc3C2(O)C(=O)NCCCN(C)C)cc1C` (configuration not stated) gave GBA activity up 119.4*.
For COc1ccc(C)cc1NC(=O)CN1CCN(S(=O)(=O)c2ccc(C(C)C)cc2)CC1 the results were GBA activity up 20.9.
`O=C(CN1C(=O)c2ccccc2S1(=O)=O)NCc1ccccn1` gave GBA activity up -13.4.
For CC(C)n1c(=S)[nH]c2c1c(=O)[nH]c(=O)n2C the results were GBA activity up 135.7*.
For CS(=O)(=O)N(CC(=O)NCc1ccc2c(c1)OCO2)Cc1ccccc1 the results were GBA activity up -2.6.
For COCCN1Cc2cccc(C(=O)NC3CCCCCC3)c2C1=O the results were GBA activity up -7.0.
Screening Cc1ccc(C)c(S(=O)(=O)C(C#N)c2nc3ccccc3nc2N2CCCC2)c1 (configuration not stated) returned GBA activity up 13.4.
For CCOc1ccc(-c2noc(-c3ccncc3)n2)cc1OCC the results were GBA activity up 228.2*.
Screening O=C(O)COc1ccccc1C1C2C(=O)N(c3ccc(F)cc3)C(=O)C2ON1c1ccccc1 (configuration not stated) returned GBA activity up -7.6.
Cc1nc2ncnn2c(N2CCCC(C(=O)Nc3ccc4c(c3)CCC4)C2)c1C (configuration not stated) was read as GBA activity up 20.5.
CC(C)(C)N1C(=O)c2ccc(C(=O)O)cc2C1=O was read as GBA activity up 7.3.
For O=C(NC1CCCC1)C1CCN(S(=O)(=O)c2cccc3cccnc23)CC1 the results were GBA activity up 4.1.
For COCCN(C(=O)Cn1nnc2ccccc21)C(C(=O)NC1CCCC1)c1cc(OC)ccc1OC (configuration not stated) the results were GBA activity up 12.5.
Cc1cc(C)n(C(=O)C2CCCN2S(=O)(=O)c2ccc(Cl)cc2)n1 (configuration not stated) was read as GBA activity up -4.4.
For CCOC(=O)c1c(C)n(C)c2ccc(OC(C)C(=O)OC)cc12 (configuration not stated) the results were GBA activity up 72.2*.
For COc1ccc(CNC(=O)C(C#N)c2nc3ccccc3nc2N2CCCC2)cc1 (configuration not stated) the results were GBA activity up -19.8.
O=C(OCCN1CCCCC1)c1cc2ccccc2o1 was read as GBA activity up 71.5*.
For O=C(COC(=O)c1ccccc1F)c1ccc(-n2nncc2-c2ccco2)cc1 the results were GBA activity up -0.7.
For COc1ccc(N(CC(=O)N2c3ccccc3CC2C)S(=O)(=O)c2c(C)noc2C)cc1 (configuration not stated) the results were GBA activity up -22.4.
COc1ccccc1CC(=O)NCC1CCCO1 (configuration not stated) was read as GBA activity up 9.6.
Screening CCCn1c(C)nc2c(c1=O)c1nc3ccccc3nc1n2-c1ccc2c(c1)OCCO2 returned GBA activity up -23.3.
For Cc1cc(C)cc(N(CC(=O)NCC2CCCO2)C(=O)CCC(=O)Nc2cc(C)on2)c1 (configuration not stated) the results were GBA activity up -8.4.
`O=C(CN1CCC(O)CC1)N1c2ccccc2C=Cc2ccccc21` gave GBA activity up 15.0.
For COc1ccc(S(=O)(=O)C(C#N)c2nc3ccccc3nc2N2CCCCC2)cc1 (configuration not stated) the results were GBA activity up 96.5*.
For CCNc1ccc(C(=O)OCC)cc1NC(=O)c1cccc(S(=O)(=O)N2CCOCC2)c1 the results were GBA activity up -4.4.
Nc1nc(-c2ccc(Cl)cc2)nn1C(=O)c1cccnc1 was read as GBA activity up 15.2.
For Cn1c(Cc2ccccc2)nnc1SCC(=O)NC1CCCCC1 the results were GBA activity up -2.1.
`O=c1c2c3c(sc2n2cnnc2n1-c1ccccc1)N(Cc1ccccc1)CCC3` gave GBA activity up -1.3.
COc1cc(OC)c(N2CC34C=CC(O3)C(C(=O)O)C4C2=O)cc1Cl (configuration not stated) was read as GBA activity up -1.8.
`Cc1cc(C)nc(Sc2nc(C)nc3c2oc2ccccc23)n1` gave GBA activity up 136.1*.
Screening CCc1nc(SCC(=O)Nc2ccc3c(c2)OCCO3)c2oc3ccccc3c2n1 returned GBA activity up -131.4.
CC(OC(=O)c1nsc(Cl)c1Cl)C(=O)NCc1cccs1 (configuration not stated) was read as GBA activity up 79.3*.
For CC(C)CCn1nnnc1C(c1ccccc1F)N1CCC(C(N)=O)CC1 (configuration not stated) the results were GBA activity up 17.9.
CC(=O)c1cccc(NC(=O)N2CCCC2C(=O)NCc2ccc(C)cc2)c1 (configuration not stated) was read as GBA activity up 23.4.
Screening O=C(Nc1ccccc1)c1ccc(S(=O)(=O)N2CCCC2)cc1 returned GBA activity up 3.8.
Screening CCCn1c2ccccc2c2nnc(SCC(=O)OCC)nc21 returned GBA activity up -6.4.
O=C(CSc1c[nH]c2ccccc12)N1CCOCC1 was read as GBA activity up -50.9.
`COc1ccc(-n2nnc3c(SCC(=O)N4CCCc5ccccc54)ncnc32)cc1` gave GBA activity up 3.5.
For C=CCNc1nc2c3ccccc3n(C(C)=O)c2s1 the results were GBA activity up 21.9.
`CCOc1ccc2cc(C#N)c(SCC(=O)NC(C)CC)nc2c1` (configuration not stated) gave GBA activity up -54.0.
For Cc1csc(=O)n1CCC(=O)O the results were GBA activity up -0.8.
For CCOc1ccccc1NC(=O)CN(C)S(=O)(=O)c1ccc(OC)c(C)c1 the results were GBA activity up -19.2.

Bioassay records: PubChem BioAssay, The Scripps Research Institute Molecular Screening Center
